The whole screen tested about 48,000 compounds, of which about 13,000 (27%) showed an effect of 50% or more. The list shows a part of the results.
Test system: Wolbachia pipientis
Assay: Anti-Wolbachia Cell-Based Screen
Assay type: functional
Set-up: scale not given: in the data most compounds retested in dose-response had high values
Settings: 5 µM

| Compound | Percent Effect |
| --- | --- |
| CN(Cc1ncnn1C)C1CCN(c2sccc2C#N)C1=O (centres undefined) | 7.621% |
| NC(=O)c1nc2c(s1)CCN(C(=O)Nc1cccc(Cl)c1)CC2 | 103.6% |
| C=Cn1ncc(CN2C[C@@H]3CCCN3C[C@@H]2Cc2ccccc2)c1C | -5.258% |
| COc1cc(CNCc2c(C)nn(CC(C)C)c2N(C)C)ccn1 | 90.35% |
| CCNC(=O)C1(Cc2ccc(-c3ccccc3)cc2)CCCNC1 (centres undefined) | 160.5% |
| CCC(C(=O)NCCc1nc(C)cc(C(F)(F)F)n1)n1cccn1 (centres undefined) | 110% |
| CCc1ncc2c(n1)CN(C(=O)Cc1cc(OC)cc(OC)c1)C2 | -17.96% |
| O=C(NCC1(O)COCCN(Cc2ccc(O)cc2)C1)c1cnccn1 (centres undefined) | 136.8% |
| O=C(NC[C@H]1O[C@H](Cc2cc(-c3ccccn3)on2)CC[C@@H]1O)C1CC1 | -6.652% |
| NC(=O)CN1CCC(NC2CSCCc3ccccc32)CC1 (centres undefined) | -6.664% |
| Cn1cc(CN2CCc3nc4sccc4c(=O)n3CC2)cn1 | 107.2% |
| CC(C)CN(CCc1ccccc1)Cc1nc2c(cnn2C)c(=O)[nH]1 | 122.3% |
| CCOCCOC(C)C(=O)Nc1nccn1Cc1ccccc1 (centres undefined) | -11.15% |
| COc1ccc(Cl)cc1CNC(=O)CN1CCC2(CCOC2)C1 (centres undefined) | 5.478% |
| COCC(=O)N1CCC2(CC1)CC(COC)N(Cc1ccccn1)C2.O=C(O)C(F)(F)F (centres undefined) | 100.7% |
| O=C(CC1Cn2ncnc2NC1=O)Nc1cccc(C(F)(F)F)c1 (centres undefined) | 102.6% |
| CCOCCCn1c(NC(=O)c2ccc(C)nc2)nc2ccccc21 | 6.919% |
| CC(=O)N(Cc1noc(C)n1)C1CCN(Cc2cnc(C)s2)C1 (centres undefined) | 83.55% |
| CC(=O)NCC(=O)N1CCn2cc(CN3CCCCC3)nc2C1.O=C(O)C(F)(F)F | -3.049% |
| CC1CCN(CC(O)CN2CCn3c(nnc3C3CC3)C2)CC1 (centres undefined) | -2.379% |
| CC(C)c1nc(CN2CCOCC2)cs1 | 0.6364% |
| O=C(c1cscn1)N1CCC(Cn2cc(-c3ccsc3)nn2)CC1 | 2.039% |
| COc1cccc(Cn2cccc(C#N)c2=O)c1 | -6.219% |
| COc1ccccc1OC1CCN(C(=O)CCCn2ccnc2)CC1 | 6.898% |
| CC(=O)N1CCOC2(CCN(C(=O)c3cnoc3C)CC2)C1 | 6.241% |

| Compound | Percent Effect |
| --- | --- |
| CN1CCCC1c1cccc(Cc2ccccc2F)n1 (centres undefined) | -8.343% |
| CC(C)(C)n1c(NC(=O)CNC(=O)NC2CC2)nc2ccccc21 | -6.693% |
| COCCNc1ccc(CC2CCCN(C3CCOCC3)C2)nn1 (centres undefined) | 121.9% |
| Cc1nn(C)c2nc(N3CCCCC3c3nccs3)sc12 (centres undefined) | 111.2% |
| CS(=O)(=O)NCC1CCCN(C(=O)COCC(F)(F)F)C1 (centres undefined) | -5.002% |
| O=C(c1cccs1)N1CC[C@H]2C[C@@H](c3nnc(C4CC4)o3)O[C@@H]2C1 | 88.85% |
| CC(C)NC(=O)CN(C1CC1)C(C)C1CC1 (centres undefined) | -3.628% |
| COc1ccc(-c2cn3c(n2)CO[C@@H](CNCc2ccccn2)C3)cc1 | -5.771% |
| CSCC1CCN(c2nc(N)ncc2C)CC1 | -31.92% |
| O=C(O)CC(O)(CC(=O)O)C(=O)O.c1ccc([C@@H]2CN(Cc3ccncc3)C[C@H]2c2cc[nH]n2)cc1 | 114% |
| COc1ccc(OCc2cc(C(=O)N3CCN[C@H](C)C3)n[nH]2)c(Cl)c1 | -13.06% |
| O=C(CN1CCNCC1)N1CC[C@@H](c2ccc3ccccc3c2)[C@H](O)C1 | 6.521% |
| COc1cc(CC2CC(C(N)=O)=NO2)cc2c1OCO2 (centres undefined) | 107.2% |
| O=C(NCc1nc(-c2ncccn2)no1)c1ccc(C2CCCO2)s1 (centres undefined) | 1.896% |
| O=C1CCCCN1CCCNCc1cnc(C2CCC2)s1 | -10.31% |
| CN1CCN(c2ccc(NS(=O)(=O)c3ccc(Br)s3)cc2C(=O)O)CC1 | 107.3% |
| CCn1ccnc1CN1CCN(c2ncnc3ccccc23)CC1 | 5.306% |
| Cc1noc([C@H]2C[C@H]3CN(C(=O)C4CCOCC4)CC[C@@H]3O2)n1 | -6.774% |
| CCN1CCN(C(=O)c2c[nH]c(C(C)C)n2)c2ccccc21 | 16.43% |
| COc1c(CNCc2ccccc2Cn2cccn2)c(C)nn1C | 10.98% |
| CCSc1cncc(NCc2ccc(N3CCNC(=O)C3)cc2)n1 | -9.871% |
| Cc1nc(C)n(CC2CCCN2Cc2cn3c(C)cccc3n2)n1 (centres undefined) | -8.673% |
| O=C(CN1CCOC(c2ccc(Cl)c(Cl)c2)C1)NCc1ccco1 (centres undefined) | -33.51% |
| CCN1CCN(c2ccc(F)cc2C(C)NCc2noc(C)n2)CC1 (centres undefined) | 6.672% |
| CC(C)NS(=O)(=O)c1ccccc1CNCc1cccc(O)c1 | -3.142% |

| Compound | Percent Effect |
| --- | --- |
| COc1ccc(C(=O)N2CCOCC(CO)C2)cc1N1CCOCC1 (centres undefined) | 2.678% |
| O=C(Nc1ccc2ncsc2c1)N1CCCN([C@H]2COC[C@@H]2O)CC1 | -6.319% |
| CCn1ccnc1CN1CCN(Cc2ccc(C)o2)[C@@H]2CS(=O)(=O)C[C@@H]21 | 98.63% |
| CC(CCn1cccn1)Nc1ccc(-c2nccn2C)nn1 (centres undefined) | -7.65% |
| CC(C)c1noc(CS(=O)(=O)CC(=O)NCC(F)(F)F)n1 | -6.707% |
| CC(C)CN1CC(c2nc(CCc3ccccc3)n[nH]2)CC1=O (centres undefined) | 6.531% |
| CCCc1cc(CNC2CCN(c3cc(C)nc(N)n3)CC2)on1 | 82.71% |
| CCC(=O)c1ccc(OCC(=O)NCC2CC(CC)=NO2)cc1 (centres undefined) | 0.5795% |
| Cc1ccc(S(=O)(=O)NC(=O)C2(c3ccc(F)cc3)CCC2)c(C)c1 | 80.83% |
| O=C1CCCN1Cc1ncn2c1CN(C(=O)NC1CCCC1)CCC2 | 86.82% |
| CN(C)c1cncc(C2CCN(CCO)CC2)n1 | -9.091% |
| CN(CC(=O)N(C)C1CC1)C1CCN(c2ccc(Cl)cc2)CC1 | -1.318% |
| CN1CCN(Cc2cnn(-c3ccc(F)cc3)c2)[C@H]2CS(=O)(=O)C[C@H]21 | -6.219% |
| Clc1cccc2c1CCN(Cc1nc(CC3CC3)no1)C2 | -15.7% |
| c1coc(CNc2nnc(Cc3ccsc3)o2)c1 | -2.731% |
| Cc1cccc(CN2CC[C@@H]3O[C@@H](C(=O)N4CCN(C)CC4)C[C@@H]32)c1 | 93.61% |
| O=C(C1CCCC1)N1C[C@@H]2CCN(c3cnccn3)C[C@@H]2C1.O=C(O)C(F)(F)F | 80.73% |
| CCn1ccnc1CN1CCN(c2ncnc3ccsc23)CC1C (centres undefined) | 11.61% |
| O=C1CC2(CCN(c3nccc(-c4cc(C(=O)O)ccn4)n3)CC2)CN1 | 4.533% |
| Nc1ccc(-c2cc(O)cc(CCC3CCCCN3)c2)cn1 (centres undefined) | -4.594% |
| N#Cc1cccc(S(=O)(=O)Nc2c(F)cccc2N2CCCC2)c1 | -6.503% |
| O=C(CCSc1ccccc1)NS(=O)(=O)c1ccc2c(c1)OCCO2 | 13.89% |
| Cc1cccc(C(=O)NCC(O)c2ccc(F)cc2F)c1 (centres undefined) | 14.48% |
| O=C(NCC1CCOC1)c1csc(-c2ccc(Cl)cc2)n1 (centres undefined) | 107.7% |
| O=C(O)C(F)(F)F.O=C(O)C(F)(F)F.O=C(O)C(F)(F)F.c1cncc(CN2CCCC3(COCCN(c4cnccn4)C3)C2)c1 (centres undefined) | -4.353% |

| Compound | Percent Effect |
| --- | --- |
| COC(=O)C1CCN(C(=O)c2ccc(NS(C)(=O)=O)c(C)c2)CC1 | -4.777% |
| CC(=O)N1CC2(CCN(Cc3ccc(Cl)cc3)C2)Cc2ccccc21 (centres undefined) | 116.3% |
| CS(=O)(=O)N1CC[C@@H](CC(=O)O)[C@@H](CC2=NCCc3cc(F)ccc32)C1 | -4.983% |
| CN(C(=O)NC1CC1)C1CCN(c2ccc(Cl)cc2)CC1 | 95.01% |
| COc1cc(CCC(=O)NC2CC2)ccc1OCC(F)(F)F | -6.568% |
| Cc1ccc2c(c1C)OCC2NCc1cccc(C#N)c1 (centres undefined) | -16% |
| c1cc(CN2CCCCC2)cc(NCc2cc[nH]n2)c1 | 0.9619% |
| CCCc1cc(C(=O)N2CCCN(c3cccnn3)CC2)[nH]n1 | -4.631% |
| Cc1ccc(CNC(=O)CCC(=O)NCCC(C)C)o1 | -4.384% |
| CN(C)c1ncc(-c2c(-c3ccccc3)ncn2C(CO)C(=O)O)cn1 (centres undefined) | -11.25% |
| Cc1nc(C)c(C(=O)NCCNC(=O)c2ccc(F)cc2F)s1 | 5.73% |
| CN(C)C(=O)Cc1ccccc1NCc1nc(Cc2ccccc2)no1 | 16.45% |
| CCc1ccc(C2COCCN2C(=O)Nc2cccc(C(C)=O)c2)o1 (centres undefined) | -4.107% |
| CNC(=O)COC1COC2(CCN(c3ccc(C)nn3)CC2)C1.O=C(O)C(F)(F)F (centres undefined) | -17.84% |
| Cc1nc(-c2ccc(S(=O)(=O)N3CCSCC3)cc2)co1 | -2.351% |
| CCCc1noc(CCC(=O)N2CCCC(c3ccn[nH]3)C2)n1 (centres undefined) | -9.271% |
| COCC(=O)N1CCc2ccc(=O)n(CC3CC3)c2CC1 | 104.1% |
| Cc1cc(C)n(CC2CCCN2C(=O)c2cnn(C)c2C2CC2)n1 (centres undefined) | -2.201% |
| O=C(O)C(F)(F)F.O=C1COC2(CCN(Cc3cccs3)CC2)CN1c1ccccc1 | -12.07% |
| O=c1[nH]c(NC2CCCC2)nc2nccc(-c3ccco3)c12 | 15.07% |
| CC(C)[C@@H]1CN(C(=O)NCc2ccco2)C[C@H]1NS(=O)(=O)N(C)C | 8.904% |
| Cc1nn(C)c(C)c1C1CCCN1Cc1nc2ccccc2o1 (centres undefined) | 33.14% |
| CNC(=O)CN1CCO[C@H]2CN(C(=O)C3CC3)C[C@H]21.O=C(O)C(F)(F)F | 8.052% |
| CCOCC(O)CN1CCN(C(=O)c2ccc(N(C)C)nc2)CC1 (centres undefined) | -21.06% |
